# Columns and labels:
# Assay in all cases: DAPPL (digital affinity profiling via proximity ligation, sequencing); 10 mM Tris-HCl pH 7.5, 50 mM NaCl, 1 mM DTT, 4% glycerol, room temperature, 30 min; GST-TFs on glutathione beads, 16-mer random dsDNA library, 0.1% formaldehyde crosslink after washing; high values mean tight binding
# FLI1 = target: T1, FLI1 (Homo sapiens, UniProt Q01543 1-452); conditions: protein: recombinant; tags: N-terminal GST; dsDNA, one strand shown
# T1 sequence: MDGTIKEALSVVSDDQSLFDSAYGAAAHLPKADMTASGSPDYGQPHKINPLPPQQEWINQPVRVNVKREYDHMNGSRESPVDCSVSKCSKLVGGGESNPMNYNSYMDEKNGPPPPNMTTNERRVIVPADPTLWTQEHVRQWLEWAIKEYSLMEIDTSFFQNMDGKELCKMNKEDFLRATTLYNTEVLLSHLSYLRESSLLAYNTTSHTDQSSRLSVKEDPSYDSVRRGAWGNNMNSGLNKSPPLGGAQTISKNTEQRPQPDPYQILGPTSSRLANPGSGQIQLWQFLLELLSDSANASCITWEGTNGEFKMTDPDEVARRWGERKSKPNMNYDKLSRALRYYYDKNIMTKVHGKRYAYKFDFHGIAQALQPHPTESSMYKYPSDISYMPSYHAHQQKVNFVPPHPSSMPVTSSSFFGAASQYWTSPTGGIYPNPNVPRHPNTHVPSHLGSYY
# In short: (§1)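 In yeast, human transcription factors were expressed with a GST fusion, then pulled down on glutathione beads and given DNA barcodes. Pooled with a tag-only sample, they were exposed to 200 nmole of a 16-mer random double-stranded DNA library (Tris/NaCl/DTT/glycerol buffer, room temperature, 30 min), washed, crosslinked with 0.1% formaldehyde, proximity-ligated using BsaI/T4 ligase for 1 h at 37 °C, PCR-amplified and read on an Illumina NextSeq500. Each hexamer's frequency of reads for a factor, divided by the matching frequency for the tag-only sample, gives the binding signal.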
# ELK1 = target: T2, ELK1 (Homo sapiens, UniProt P19419 1-428); conditions: protein: recombinant; tags: N-terminal GST; dsDNA, one strand shown
# T2 sequence: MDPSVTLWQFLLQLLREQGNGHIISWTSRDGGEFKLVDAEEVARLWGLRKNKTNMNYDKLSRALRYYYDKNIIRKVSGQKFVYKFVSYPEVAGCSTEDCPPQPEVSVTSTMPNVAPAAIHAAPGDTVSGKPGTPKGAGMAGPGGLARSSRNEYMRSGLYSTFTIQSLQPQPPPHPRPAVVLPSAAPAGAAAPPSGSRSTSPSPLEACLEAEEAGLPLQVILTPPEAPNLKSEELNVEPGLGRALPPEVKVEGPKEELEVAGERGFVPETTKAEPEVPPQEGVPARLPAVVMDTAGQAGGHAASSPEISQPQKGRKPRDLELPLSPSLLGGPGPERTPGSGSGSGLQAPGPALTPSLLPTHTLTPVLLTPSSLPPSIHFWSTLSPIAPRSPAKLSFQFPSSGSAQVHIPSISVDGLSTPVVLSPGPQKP
# In short: as §1
# GABPA = target: T3, GABPA (Homo sapiens, UniProt Q06546 1-454); conditions: protein: recombinant; tags: N-terminal GST; dsDNA, one strand shown
# T3 sequence: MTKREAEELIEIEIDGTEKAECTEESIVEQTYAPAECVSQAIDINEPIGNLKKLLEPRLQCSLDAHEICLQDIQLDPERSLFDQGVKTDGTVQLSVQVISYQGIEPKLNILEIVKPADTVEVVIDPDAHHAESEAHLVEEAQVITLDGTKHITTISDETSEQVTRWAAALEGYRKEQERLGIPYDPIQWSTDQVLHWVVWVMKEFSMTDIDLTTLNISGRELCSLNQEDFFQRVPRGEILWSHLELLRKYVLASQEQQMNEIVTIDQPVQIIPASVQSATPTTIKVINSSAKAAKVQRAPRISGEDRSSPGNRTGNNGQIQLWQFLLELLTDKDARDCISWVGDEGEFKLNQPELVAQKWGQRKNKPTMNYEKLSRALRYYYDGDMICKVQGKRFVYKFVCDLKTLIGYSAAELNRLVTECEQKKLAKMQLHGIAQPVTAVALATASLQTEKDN
# In short: as §1
# ERG = target: T4, ERG (Homo sapiens, UniProt P11308 1-479); conditions: protein: recombinant; tags: N-terminal GST; dsDNA, one strand shown
# T4 sequence: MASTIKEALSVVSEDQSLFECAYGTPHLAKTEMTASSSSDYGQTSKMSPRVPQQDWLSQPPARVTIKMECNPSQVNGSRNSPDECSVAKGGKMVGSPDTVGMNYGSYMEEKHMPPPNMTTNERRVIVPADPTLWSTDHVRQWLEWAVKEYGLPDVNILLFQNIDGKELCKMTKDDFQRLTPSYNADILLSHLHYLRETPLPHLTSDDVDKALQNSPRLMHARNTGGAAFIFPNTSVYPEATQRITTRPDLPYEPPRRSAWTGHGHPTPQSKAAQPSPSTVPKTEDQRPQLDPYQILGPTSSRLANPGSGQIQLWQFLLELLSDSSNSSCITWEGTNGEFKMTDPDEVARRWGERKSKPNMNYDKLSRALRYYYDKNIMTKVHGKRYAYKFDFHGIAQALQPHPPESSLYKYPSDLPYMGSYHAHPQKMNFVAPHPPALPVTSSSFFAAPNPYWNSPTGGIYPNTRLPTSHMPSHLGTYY
# In short: as §1
# ELF1 = ELF1 (Homo sapiens, UniProt P32519 1-619); conditions: protein: recombinant; tags: N-terminal GST; dsDNA, one strand shown
# In short: as §1
# EHF = target: T5, EHF (Homo sapiens, UniProt Q9NZC4 1-300); conditions: protein: recombinant; tags: N-terminal GST; dsDNA, one strand shown
# T5 sequence: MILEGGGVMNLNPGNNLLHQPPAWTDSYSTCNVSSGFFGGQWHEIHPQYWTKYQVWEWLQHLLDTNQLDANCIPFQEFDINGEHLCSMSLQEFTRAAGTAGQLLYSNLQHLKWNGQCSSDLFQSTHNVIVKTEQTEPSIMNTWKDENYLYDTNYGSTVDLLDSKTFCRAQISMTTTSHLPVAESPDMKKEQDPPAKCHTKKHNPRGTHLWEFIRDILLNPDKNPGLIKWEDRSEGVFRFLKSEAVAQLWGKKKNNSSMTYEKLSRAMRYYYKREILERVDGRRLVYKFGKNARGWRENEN
# In short: as §1
# SPI1 = SPI1 (Homo sapiens, UniProt P17947 1-270); conditions: protein: recombinant; tags: N-terminal GST; dsDNA, one strand shown
# In short: as §1
# SPIB = SPIB (Homo sapiens, UniProt Q01892 1-262); conditions: protein: recombinant; tags: N-terminal GST; dsDNA, one strand shown
# In short: as §1
# ELK3 = target: T6, ELK3 (Homo sapiens, UniProt P41970 1-407); conditions: protein: recombinant; tags: N-terminal GST; dsDNA, one strand shown
# T6 sequence: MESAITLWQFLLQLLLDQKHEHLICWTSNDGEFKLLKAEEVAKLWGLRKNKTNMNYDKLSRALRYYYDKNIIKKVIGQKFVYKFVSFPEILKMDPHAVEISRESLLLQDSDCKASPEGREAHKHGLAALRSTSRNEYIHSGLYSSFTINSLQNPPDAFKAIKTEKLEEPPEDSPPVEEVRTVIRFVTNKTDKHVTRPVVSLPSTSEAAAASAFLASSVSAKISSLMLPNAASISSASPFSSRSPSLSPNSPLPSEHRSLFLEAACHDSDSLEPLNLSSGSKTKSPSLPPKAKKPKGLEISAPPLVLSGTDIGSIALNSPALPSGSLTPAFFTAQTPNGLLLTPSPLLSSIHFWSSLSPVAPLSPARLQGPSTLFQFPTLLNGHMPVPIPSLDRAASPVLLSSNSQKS
# In short: as §1
# FEV = target: T7, FEV (Homo sapiens, UniProt Q99581 1-238); conditions: protein: recombinant; tags: N-terminal GST; dsDNA, one strand shown
# T7 sequence: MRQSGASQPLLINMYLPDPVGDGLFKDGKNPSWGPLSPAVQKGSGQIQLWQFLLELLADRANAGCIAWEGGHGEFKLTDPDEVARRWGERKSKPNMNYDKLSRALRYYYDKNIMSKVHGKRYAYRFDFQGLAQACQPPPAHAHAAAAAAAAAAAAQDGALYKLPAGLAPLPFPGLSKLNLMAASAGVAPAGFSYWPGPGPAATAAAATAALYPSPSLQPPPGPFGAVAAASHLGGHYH
# In short: as §1
# ETV5 = ETV5 (Homo sapiens, UniProt P41161 1-510); conditions: protein: recombinant; tags: N-terminal GST; dsDNA, one strand shown
# In short: as §1
# HSF1 = HSF1 (Homo sapiens, UniProt Q00613 1-529); conditions: protein: recombinant; tags: N-terminal GST; chain copies: 3; dsDNA, one strand shown
# In short: as §1
# SPIC = target: T8, SPIC (Homo sapiens, UniProt Q8N5J4 1-248); conditions: protein: recombinant; tags: N-terminal GST; dsDNA, one strand shown
# T8 sequence: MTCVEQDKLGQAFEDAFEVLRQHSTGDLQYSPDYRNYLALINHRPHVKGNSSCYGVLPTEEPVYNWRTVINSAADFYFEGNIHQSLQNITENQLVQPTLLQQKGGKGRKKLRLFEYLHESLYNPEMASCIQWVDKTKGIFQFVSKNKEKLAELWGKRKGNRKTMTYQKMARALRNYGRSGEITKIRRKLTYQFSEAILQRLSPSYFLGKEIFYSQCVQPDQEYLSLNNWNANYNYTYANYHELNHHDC
# In short: as §1
# ELF4 = ELF4 (Homo sapiens, UniProt Q99607 1-663); conditions: protein: recombinant; tags: N-terminal GST; dsDNA, one strand shown
# In short: as §1
# ELK4 = target: T9, ELK4 (Homo sapiens, UniProt P28324-2 1-405); conditions: protein: recombinant; tags: N-terminal GST; dsDNA, one strand shown
# T9 sequence: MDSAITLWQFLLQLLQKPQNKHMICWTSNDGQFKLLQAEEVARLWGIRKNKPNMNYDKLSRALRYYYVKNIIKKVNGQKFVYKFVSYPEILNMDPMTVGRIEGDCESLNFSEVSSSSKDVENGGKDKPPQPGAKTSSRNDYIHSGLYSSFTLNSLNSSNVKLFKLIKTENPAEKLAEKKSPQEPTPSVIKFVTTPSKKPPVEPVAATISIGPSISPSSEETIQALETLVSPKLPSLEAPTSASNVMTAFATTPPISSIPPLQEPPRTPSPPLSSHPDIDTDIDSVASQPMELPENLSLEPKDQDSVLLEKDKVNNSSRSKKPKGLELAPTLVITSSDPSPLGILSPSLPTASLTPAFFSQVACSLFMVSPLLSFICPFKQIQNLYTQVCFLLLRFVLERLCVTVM
# In short: as §1
# ETV2 = target: T10, ETV2 (Homo sapiens, UniProt O00321 1-342); conditions: protein: recombinant; tags: N-terminal GST; dsDNA, one strand shown
# T10 sequence: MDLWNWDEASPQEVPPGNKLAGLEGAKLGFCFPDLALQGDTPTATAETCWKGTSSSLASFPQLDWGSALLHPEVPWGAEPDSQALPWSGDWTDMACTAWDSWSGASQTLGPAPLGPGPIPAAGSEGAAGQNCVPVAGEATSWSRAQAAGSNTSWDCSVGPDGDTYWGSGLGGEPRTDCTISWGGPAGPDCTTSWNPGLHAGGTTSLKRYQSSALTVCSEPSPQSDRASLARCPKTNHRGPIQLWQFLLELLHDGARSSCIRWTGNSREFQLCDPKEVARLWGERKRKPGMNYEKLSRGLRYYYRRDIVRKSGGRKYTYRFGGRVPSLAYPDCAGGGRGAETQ
# In short: as §1
# ELF3 = target: T11, ELF3 (Homo sapiens, UniProt P78545 1-371); conditions: protein: recombinant; tags: N-terminal GST; dsDNA, one strand shown
# T11 sequence: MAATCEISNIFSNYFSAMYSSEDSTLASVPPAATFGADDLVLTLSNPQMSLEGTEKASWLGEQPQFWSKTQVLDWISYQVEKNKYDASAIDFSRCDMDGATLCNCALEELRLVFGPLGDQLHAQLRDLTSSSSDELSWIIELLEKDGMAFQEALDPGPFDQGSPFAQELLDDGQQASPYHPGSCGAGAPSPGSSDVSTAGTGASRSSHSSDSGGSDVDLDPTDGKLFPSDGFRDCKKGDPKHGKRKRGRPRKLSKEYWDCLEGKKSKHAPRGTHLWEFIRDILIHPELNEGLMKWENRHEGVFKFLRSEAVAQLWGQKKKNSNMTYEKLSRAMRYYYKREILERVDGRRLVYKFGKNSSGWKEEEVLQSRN
# In short: as §1
# CRX = CRX (Homo sapiens, UniProt O43186 1-299); conditions: protein: recombinant; tags: N-terminal GST; dsDNA, one strand shown
# In short: as §1
# ETV1 = ETV1 (Homo sapiens, UniProt P50549 1-477); conditions: protein: recombinant; tags: N-terminal GST; dsDNA, one strand shown
# In short: as §1
# Sequence of CRX (O43186 whole entry): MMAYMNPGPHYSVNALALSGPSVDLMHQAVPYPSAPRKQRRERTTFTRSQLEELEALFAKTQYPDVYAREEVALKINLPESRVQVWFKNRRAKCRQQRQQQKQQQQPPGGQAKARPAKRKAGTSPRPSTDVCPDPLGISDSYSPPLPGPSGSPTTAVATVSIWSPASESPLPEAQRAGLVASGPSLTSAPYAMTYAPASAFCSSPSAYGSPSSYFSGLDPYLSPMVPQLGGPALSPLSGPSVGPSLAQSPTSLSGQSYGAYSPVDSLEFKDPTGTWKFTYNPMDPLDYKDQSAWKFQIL
# Sequence of ELF1 (P32519 whole entry): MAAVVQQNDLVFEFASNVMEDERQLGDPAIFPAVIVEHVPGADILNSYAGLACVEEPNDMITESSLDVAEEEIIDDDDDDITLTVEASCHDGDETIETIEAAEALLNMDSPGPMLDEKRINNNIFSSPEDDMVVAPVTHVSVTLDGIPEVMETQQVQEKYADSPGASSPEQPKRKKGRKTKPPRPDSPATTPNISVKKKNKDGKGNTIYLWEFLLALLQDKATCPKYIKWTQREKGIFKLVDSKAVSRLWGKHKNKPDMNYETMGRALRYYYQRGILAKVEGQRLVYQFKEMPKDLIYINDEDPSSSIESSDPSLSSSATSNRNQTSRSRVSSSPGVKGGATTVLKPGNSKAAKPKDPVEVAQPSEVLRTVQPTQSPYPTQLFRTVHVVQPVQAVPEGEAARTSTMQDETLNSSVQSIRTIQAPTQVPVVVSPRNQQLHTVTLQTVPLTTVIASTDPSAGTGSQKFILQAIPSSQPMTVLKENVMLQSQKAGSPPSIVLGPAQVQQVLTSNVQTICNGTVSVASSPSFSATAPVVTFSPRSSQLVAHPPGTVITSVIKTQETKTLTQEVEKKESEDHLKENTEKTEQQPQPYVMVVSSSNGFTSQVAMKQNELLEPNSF
# Sequence of ETV5 (P41161 whole entry): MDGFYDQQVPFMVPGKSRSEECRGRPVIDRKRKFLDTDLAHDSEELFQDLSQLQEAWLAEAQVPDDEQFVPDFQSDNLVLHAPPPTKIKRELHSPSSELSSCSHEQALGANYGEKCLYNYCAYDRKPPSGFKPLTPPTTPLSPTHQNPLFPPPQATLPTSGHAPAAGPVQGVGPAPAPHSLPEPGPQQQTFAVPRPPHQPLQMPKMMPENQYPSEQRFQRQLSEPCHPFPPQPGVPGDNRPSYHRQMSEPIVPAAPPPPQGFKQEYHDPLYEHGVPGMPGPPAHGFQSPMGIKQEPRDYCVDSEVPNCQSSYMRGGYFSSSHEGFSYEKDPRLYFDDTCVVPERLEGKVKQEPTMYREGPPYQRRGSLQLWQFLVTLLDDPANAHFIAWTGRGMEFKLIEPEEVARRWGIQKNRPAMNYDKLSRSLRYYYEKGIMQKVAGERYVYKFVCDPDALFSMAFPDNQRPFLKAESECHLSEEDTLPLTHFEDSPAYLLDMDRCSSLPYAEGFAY
# Sequence of HSF1 (Q00613 whole entry): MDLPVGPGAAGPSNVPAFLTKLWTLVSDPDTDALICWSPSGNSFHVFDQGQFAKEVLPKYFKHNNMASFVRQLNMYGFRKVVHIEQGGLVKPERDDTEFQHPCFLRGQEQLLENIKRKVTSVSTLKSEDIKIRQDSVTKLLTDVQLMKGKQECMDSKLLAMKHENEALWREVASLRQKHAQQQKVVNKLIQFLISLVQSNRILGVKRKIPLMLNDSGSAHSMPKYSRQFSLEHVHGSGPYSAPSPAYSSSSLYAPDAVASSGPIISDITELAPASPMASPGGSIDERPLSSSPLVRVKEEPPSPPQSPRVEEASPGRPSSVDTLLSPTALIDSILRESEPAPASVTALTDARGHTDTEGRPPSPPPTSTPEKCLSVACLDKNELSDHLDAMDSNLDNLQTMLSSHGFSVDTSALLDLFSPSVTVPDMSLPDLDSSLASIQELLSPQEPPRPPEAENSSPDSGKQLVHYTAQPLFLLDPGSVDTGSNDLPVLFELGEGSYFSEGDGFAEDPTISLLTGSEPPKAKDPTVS
# Sequence of SPIB (Q01892 whole entry): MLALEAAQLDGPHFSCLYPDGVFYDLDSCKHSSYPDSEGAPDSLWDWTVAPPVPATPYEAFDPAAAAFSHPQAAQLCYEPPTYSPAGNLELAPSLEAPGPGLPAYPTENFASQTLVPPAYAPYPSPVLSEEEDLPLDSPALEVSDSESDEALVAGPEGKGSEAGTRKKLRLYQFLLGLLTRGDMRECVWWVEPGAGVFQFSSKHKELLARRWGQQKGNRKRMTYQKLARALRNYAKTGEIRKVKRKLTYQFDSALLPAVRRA
# Sequence of ETV1 (P50549 whole entry): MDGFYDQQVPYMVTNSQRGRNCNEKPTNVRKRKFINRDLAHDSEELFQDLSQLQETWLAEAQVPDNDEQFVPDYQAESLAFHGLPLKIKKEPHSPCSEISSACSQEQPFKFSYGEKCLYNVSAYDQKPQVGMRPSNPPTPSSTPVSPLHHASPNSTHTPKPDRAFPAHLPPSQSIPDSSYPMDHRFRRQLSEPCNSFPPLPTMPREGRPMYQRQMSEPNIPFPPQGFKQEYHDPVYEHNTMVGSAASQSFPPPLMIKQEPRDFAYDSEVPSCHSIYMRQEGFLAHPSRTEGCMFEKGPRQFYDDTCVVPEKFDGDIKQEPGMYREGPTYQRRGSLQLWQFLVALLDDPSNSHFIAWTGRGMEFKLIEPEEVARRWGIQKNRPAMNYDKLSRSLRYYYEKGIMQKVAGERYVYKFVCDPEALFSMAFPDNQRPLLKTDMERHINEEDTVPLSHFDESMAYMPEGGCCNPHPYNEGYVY
# Sequence of ELF4 (Q99607 whole entry): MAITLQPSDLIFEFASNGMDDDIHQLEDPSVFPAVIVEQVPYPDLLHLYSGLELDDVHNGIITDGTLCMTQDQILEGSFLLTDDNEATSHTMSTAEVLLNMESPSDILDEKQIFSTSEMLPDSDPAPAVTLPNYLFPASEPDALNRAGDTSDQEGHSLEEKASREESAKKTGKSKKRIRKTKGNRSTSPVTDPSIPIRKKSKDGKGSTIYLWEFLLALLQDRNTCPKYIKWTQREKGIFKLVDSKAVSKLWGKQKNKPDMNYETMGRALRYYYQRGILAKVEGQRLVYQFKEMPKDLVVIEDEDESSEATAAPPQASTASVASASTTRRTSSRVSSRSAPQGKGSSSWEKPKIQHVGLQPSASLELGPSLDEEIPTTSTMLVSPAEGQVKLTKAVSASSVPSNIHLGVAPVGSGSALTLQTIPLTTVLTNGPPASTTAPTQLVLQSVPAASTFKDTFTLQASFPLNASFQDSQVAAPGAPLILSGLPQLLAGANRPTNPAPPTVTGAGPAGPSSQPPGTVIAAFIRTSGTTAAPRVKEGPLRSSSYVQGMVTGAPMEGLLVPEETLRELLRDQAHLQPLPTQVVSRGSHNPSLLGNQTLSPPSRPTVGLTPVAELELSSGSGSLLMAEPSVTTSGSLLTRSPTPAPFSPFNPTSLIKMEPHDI
sequence,measurement,setting,value
CTTAGC,binding signal,FLI1,"1.22 fold enrichment (6-mer frequency, TF over GST control)"
same,binding signal,ELK1,"1.17 fold enrichment (6-mer frequency, TF over GST control)"
same,binding signal,GABPA,"1.26 fold enrichment (6-mer frequency, TF over GST control)"
same,binding signal,ERG,"1.22 fold enrichment (6-mer frequency, TF over GST control)"
same,binding signal,ELF1,"1.22 fold enrichment (6-mer frequency, TF over GST control)"
same,binding signal,EHF,"1.25 fold enrichment (6-mer frequency, TF over GST control)"
same,binding signal,SPI1,"1.21 fold enrichment (6-mer frequency, TF over GST control)"
same,binding signal,SPIB,"1.21 fold enrichment (6-mer frequency, TF over GST control)"
same,binding signal,ELK3,"1.22 fold enrichment (6-mer frequency, TF over GST control)"
same,binding signal,FEV,"1.12 fold enrichment (6-mer frequency, TF over GST control)"
same,binding signal,ETV5,"1.18 fold enrichment (6-mer frequency, TF over GST control)"
same,binding signal,HSF1,"1.47 fold enrichment (6-mer frequency, TF over GST control)"
same,binding signal,SPIC,"1.35 fold enrichment (6-mer frequency, TF over GST control)"
same,binding signal,ELF4,"1.28 fold enrichment (6-mer frequency, TF over GST control)"
same,binding signal,ELK4,"1.21 fold enrichment (6-mer frequency, TF over GST control)"
same,binding signal,ETV2,"1.3 fold enrichment (6-mer frequency, TF over GST control)"
same,binding signal,ELF3,"1.07 fold enrichment (6-mer frequency, TF over GST control)"
same,binding signal,CRX,"2.17 fold enrichment (6-mer frequency, TF over GST control)"
same,binding signal,ETV1,"1.24 fold enrichment (6-mer frequency, TF over GST control)"

# Source: PMC7862700, “An all-to-all approach to the identification of sequence-specific readers for epigenetic DNA modifications on cytosine”
